Test results reported in PubChem BioAssay (NCI).
The panel holds about 83,000 compounds, 20% with a hit somewhere; the sample as a whole holds those more often.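 Growth was measured after 48 h exposure to one concentration of compound in 96-well plates. Values under 10 count as active.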 Unmarked numbers belong to inactive results. Active and inactive are the calls of the source.

Experiments:
Assay in all cases: NCI-60 one-dose screen, 48 h (100 = growth as untreated, 0 = no growth, -100 = all killed)
[1] = system: HCT-15 colon; settings: 10 µM unless noted
[2] = system: HT29 colon; settings: 10 µM unless noted
[3] = system: SNB-75 CNS; settings: 10 µM unless noted
[4] = system: U251 CNS; settings: 10 µM unless noted
[5] = system: PC-3 prostate; settings: 10 µM unless noted
[6] = system: SK-MEL-5 melanoma; settings: 10 µM unless noted
[7] = system: UACC-62 melanoma; settings: 10 µM unless noted
[8] = system: LOX IMVI melanoma; settings: 10 µM unless noted
[9] = system: SK-MEL-28 melanoma; settings: 10 µM unless noted
[10] = system: SK-MEL-2 melanoma; settings: 10 µM
[11] = system: SN12C renal; settings: 10 µM unless noted
[12] = system: UO-31 renal; settings: 10 µM unless noted
[13] = system: TK-10 renal; settings: 10 µM unless noted
[14] = system: ACHN renal; settings: 10 µM unless noted
[15] = system: CAKI-1 renal; settings: 10 µM unless noted
[16] = system: A498 renal; settings: 10 µM unless noted
[17] = system: CCRF-CEM leukemia; settings: 10 µM unless noted
[18] = system: MOLT-4 leukemia; settings: 10 µM unless noted
[19] = system: EKVX NSCLC; settings: 10 µM unless noted

| Compound | growth [1] | growth [2] | growth [3] | growth [4] | growth [5] | growth [6] | growth [7] | growth [8] | growth [9] | growth [10] | growth [11] | growth [12] | growth [13] | growth [14] | growth [15] | growth [16] | growth [17] | growth [18] | growth [19] |
| --- | --- | --- | --- | --- | --- | --- | --- | --- | --- | --- | --- | --- | --- | --- | --- | --- | --- | --- | --- |
| Cc1ccc(-c2cc3c(SCC(=O)Nc4cc(C(F)(F)F)ccc4Cl)nccn3n2)cc1 | 20.1% | -18.8% (active) | 95.3% | 60% | 41.1% | 48.1% | 97.5% | -6.48% (active) | 84.8% | 85.4% | 73.6% | 30.4% | 91.3% | 40.4% | 30.2% | 71.3% | 20.3% | 5.39% (active) | – |
| CSc1nc2ncnc(SC)c2[nH]1 | 110% | 89.6% | 86.8% | 83.9% | 91.6% | 106% | 110% | 99.3% | 107% | 99.4% | 100% | 82% | 99.8% | 103% | 90.9% | – | 105% | 98.9% | 94% |
| CCN1CCN(Cc2ccc(NC(=O)Nc3nc(-c4cc(OC)c(OC)c(OC)c4)cs3)cc2C(F)(F)F)CC1 | -12.6% (active) | 0.541% (active) | 24.2% | 15.3% | 6.09% (active) | -95.3% (active) | -68.4% (active) | -82.7% (active) | -51.3% (active) | – | 28.9% | 53.2% | 62.4% | 20.8% | 55.2% | 51.6% | 0.288% (active) | -18.9% (active) | 26.8% |
| Cn1cnc2c(F)c(Nc3ccc(Br)cc3Cl)c(C(=O)NOCCO)cc21 | 70% | 7.16% (active) | 71.6% | 46.2% | 90.7% | 38.2% | -26.6% (active) | 27.6% | -5.61% (active) | – | 65.9% | 40.9% | 33.7% | 52.1% | 40.2% | -37% (active) | 95.8% | 92.2% | 54.4% |
| O=C(O)c1ccc2c(c1)nc(Nc1cccc(Cl)c1)c1ccncc12 | 5.48% (active) | 19.2% | -25.6% (active) | -24.6% (active) | 10.1% | -64.9% (active) | -50.4% (active) | 7.77% (active) | 3.16% (active) | – | 12.5% | -14% (active) | 0.456% (active) | -0.277% (active) | -16.7% (active) | -49.9% (active) | 3.22% (active) | -6.15% (active) | 19.6% |
| [2H]C1([2H])[C@H](C)O[C@H](C)C([2H])([2H])N1c1ccc(NC(=O)c2cccc(-c3ccc(OC(F)(F)F)cc3)c2C)cn1 | 84.2% | 61.2% | 72.1% | 65.3% | 62.1% | – | 52.8% | 68.4% | 89.2% | 56.1% | 56.6% | 54.5% | 63.6% | 78.1% | – | 53.9% | 64.3% | 39.9% | 61.4% |
| CC[C@H](CO)Nc1nc(NCc2ccccc2)c2ncn(C(C)C)c2n1 | 53.4% | 54% | 57.4% | 62.5% | 70.8% | 66.5% | 46.8% | 51.1% | 55.5% | – | 73.4% | 55.4% | 92.4% | 46.8% | 48% | 71.3% | 65.9% | 49.6% | 72.3% |
| CNC(=O)c1ccc(Nc2ncc(C(F)(F)F)c(NCc3nccnc3N(C)S(C)(=O)=O)n2)cc1 | 1.88% (active) | -11.9% (active) | -44.7% (active) | 1.49% (active) | 10.5% | -49.5% (active) | -70% (active) | 0.319% (active) | 1.14% (active) | – | 5.6% (active) | -6.92% (active) | -21.5% (active) | 3.54% (active) | 0.765% (active) | -42.2% (active) | 4.49% (active) | -9.42% (active) | -4.53% (active) |
| O=C(Nc1ccc(-c2ccnc(Nc3ccc(N4CCOCC4)cc3)n2)cc1)[C@@H]1CCCN1 | 23.3% | 18.6% | -1.55% (active) | 51.4% | 61.2% | 49.2% | 68.5% | 30.4% | 54.5% | – | 45.6% | 26.5% | 71.6% | 44.1% | 29.9% | 26.2% | 28.1% | 21.7% | 71.7% |
| N#CCNC(=O)c1ccc(-c2ccnc(Nc3ccc(N4CCOCC4)cc3)n2)cc1 | 20.7% | 24.2% | -4.36% (active) | 19.3% | 30.8% | 25.1% | 34% | 4.92% (active) | 36.7% | – | 31.5% | -60.4% (active) | -8.51% (active) | 6.04% (active) | -5.7% (active) | -31.8% (active) | 15.7% | 7.11% (active) | 43.9% |
| Cc1ccc(Nc2nccc(N(C)c3ccc4c(C)n(C)nc4c3)n2)cc1S(N)(=O)=O | 14.3% | 3.61% (active) | -25.9% (active) | 18.8% | 45.2% | -34% (active) | -18.3% (active) | -30.1% (active) | 8.83% (active) | – | 25.7% | -2.51% (active) | 21.2% | 25.8% | 15.1% | -57% (active) | 34% | 5.93% (active) | 25.7% |
| Cc1cc(-c2cc(O)ccc2Cl)cc2nnc(Nc3ccc(OCCN4CCCC4)cc3)nc12 | -78.5% (active) | -57.1% (active) | -90.8% (active) | -74.5% (active) | -80.5% (active) | -84.9% (active) | -77.7% (active) | -63.9% (active) | -72.3% (active) | – | -79.2% (active) | -87.3% (active) | -82.1% (active) | – | -83% (active) | -68.9% (active) | -51.9% (active) | -42.9% (active) | -81.1% (active) |
| COC(=O)C1CCc2sc3ncnc(Nc4cn[nH]c4C(=O)Nc4ccc(CN5CCN(C)CC5)cc4)c3c21 (stereo not given) | 7.28% (active) | -0.301% (active) | -22.4% (active) | -24.2% (active) | 9.88% (active) | -59.3% (active) | 58.8% | 0.377% (active) | 23.5% | -20.4% (active) | 12.7% | -15.3% (active) | 5.51% (active) | 4.58% (active) | – | -25.6% (active) | 1.79% (active) | -6.03% (active) | 8.24% (active) |
| Clc1ccc(C(Cn2ccnc2)OCc2ccsc2Cl)c(Cl)c1 (stereo not given) | 42.5% | 30% | 56.4% | 54.7% | 31.1% | 31.2% | 41.9% | 43.7% | 77.2% | – | 65.6% | 25.8% | 71.6% | 56.9% | 42.4% | 49.8% | 43.4% | 17.3% | 48.4% |
| CNC(=O)c1cc(Oc2cccc3nc(Nc4ccc(Oc5ccccc5)cc4)ccc23)ccn1 | 54.7% | 62.5% | 67.8% | 65.6% | 35.4% | 36.3% | 62.6% | 83% | 77.4% | – | 81.3% | 57.9% | 78.5% | 81.1% | 67.5% | 73.8% | 69.5% | 42.7% | 62.2% |
| COC1CCC(N2C(=O)CNc3ncc(-c4ccc(C(C)(C)O)nc4)nc32)CC1 (stereo not given) | 10.1% | 5.39% (active) | -22.7% (active) | 2.23% (active) | 8.06% (active) | -45.2% (active) | -21% (active) | 2.43% (active) | -8.74% (active) | – | 7.07% (active) | -10.7% (active) | -13.4% (active) | 7.04% (active) | -1.6% (active) | – | 11.4% | 0.972% (active) | 10.9% |
